Out of some 370,000 compounds screened, about 5,400 (1.5%) were called active.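 Rule for the calls: active = activation above the mean of all tested compounds plus 3 SD (cut at about 5.5% in these data); inactive = the rest.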 Many of the other results were omitted from the sample, so actives are more common in it than they were.

The subject of the test is DAF-12 nuclear receptor (Haemonchus contortus). The test can be described thus: H. contortus DAF-12 nuclear receptor activators, primary screen, cell-based, luminescence, HEK293, lit1-tk-luc reporter (AID 652067).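 Note: 100% = response to 3 µM Δ7-dafachronic acid high control.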 The note with it: HEK293 hcDAF-12 lit1-tk-luc reporter, at 6.8 µM, hits give high values, 0% DMSO, 100% Δ7-dafachronic acid.
For `CNc1nc(Nc2ccc(C)c(Cl)c2)nc(N)c1[N+](=O)[O-]`, the activation is 10.8% (active).

With `COC(=O)c1c(NC(=O)COC(=O)[C@@H](NS(=O)(=O)c2ccccc2)C(C)C)sc2c1CCC2`, the activation was 1.86% (inactive).

For `COC(=O)c1cc(S(=O)(=O)N2CCN(C(=O)C3CCCO3)CC2)cn1C` (stereo not drawn), the activation is 2.12% (inactive).

In the case of `COc1ccc(C(C)(O)c2nc(-c3cc(F)cc(F)c3)cs2)cc1` (stereo not drawn), the activation was -1.58% (inactive).

Take `CC(=O)c1cc(-c2ccc3ccccc3c2)c(=O)n2c1CCC2`: the activation is -0.26% (inactive).

With `COc1ccc(/C=C2\CC3(OC(C)=O)CCCN2C3)cc1` (stereo not drawn), the activation was -3.46% (inactive).

In the case of `CCCC[C@H]1C2CC(OC(=O)NCc3ccccc3)C(C2)[C@H]2CCCCN21` (stereo partly drawn), the activation was 0.87% (inactive).

In the case of `CCc1nc(N2CCN(C(C)=O)CC2)c2c3c(sc2n1)CCCC3`, the activation was 0.85% (inactive).

For the molecule `Cn1c(=O)c(C(=O)Nc2ncccn2)c(O)c2ccccc21`, the activation was 9.87% (active).

On to `CC1CCCCC1NC(=O)Cn1c(=O)cnc2ccccc21` (stereo not drawn), for which the activation was 0.69% (inactive).

With `O=C(Nc1cc(F)cc(F)c1)OC1CCC12CCC(c1ccccc1)CC2` (stereo not drawn), the activation was 1.63% (inactive).

For `Cn1cccc1C(=O)N1CCc2ccccc2C1`, the activation was 0.07% (inactive).

As for `Cc1cc(N2CCN(C(=O)OC(C)(C)C)C[C@H]2C)ccc1N1CCN(Cc2ccccc2)[C@H](C)C1`, the activation is 1.47% (inactive).

As for `Cc1ccc(-n2c(COc3ccccc3)nnc2SCC(=O)Nc2ccc3c(c2)OCCO3)cc1`, the activation is -2.77% (inactive).

For the molecule `CCOc1ccc(-n2c(SCC(=O)Nc3cc(C)c(NC(=O)c4ccccc4)cc3OC)nnc2-c2cccs2)cc1`, the activation was -0.56% (inactive).

With `O=S(=O)(NC(=S)Nc1ccccc1)c1ccc(F)cc1`, the activation is 2.29% (inactive).

`OC(c1ccccc1)c1nc(-c2cnc3ccccc3c2)cs1` (stereo not drawn): the activation is 7.43% (active).

As to `COc1cccc(OC)c1C(=O)N1CCN(Cc2cccnc2)CC1`, the activation is -1.19% (inactive).

With `CCCCNC(=O)C[C@@H]1C(=O)N(CCc2ccc(Cl)cc2)C2=CCCC[C@]21C(=O)OCC`, the activation is -2.83% (inactive).

For the molecule `CCOC(=O)[C@]12CCCC=C1N(CCCOC)C(=O)[C@@H]2CC(=O)N1CCOCC1`, the activation is -0.67% (inactive).

In the case of `C[C@@H](NC(=O)c1ccccc1OCC(=O)Nc1ccc(I)cc1)C(=O)N(C)Cc1ccccc1`, the activation is -0.3% (inactive).

For `Cc1nn(C(=O)c2ccoc2C)c(N)c1-c1ccccc1`, the activation was 12.4% (active).

`COc1ccc(NC(=O)N(C)C[C@@H]2OCCCC[C@@H](C)Oc3ccc(NC(=O)NC4CCCCC4)cc3C(=O)N([C@H](C)CO)C[C@@H]2C)cc1`: the activation is -0.68% (inactive).

On to `O=C(CSc1nnc(Cc2ccccc2)n1-c1ccccc1)N1CCOCC1`, for which the activation is -0.92% (inactive).

As to `Nc1nc2c(ncn2[C@@H]2O[C@H](C(=O)N[C@H](Cc3ccccc3)C(=O)NCC3CCCCC3)[C@@H](O)[C@H]2O)c(=O)[nH]1`, the activation is 1.38% (inactive).

With `CC(C)Oc1c(Br)cc(Br)cc1/C=N/NC(N)=S`, the activation was -4.22% (inactive).

Take `N#CC(=C1CCCC1)c1nc(-c2ccc(Cl)cc2)cs1`: the activation was -0.23% (inactive).

As to `COc1cc(Cl)ccc1OCc1cc(C(=O)N2CC[C@@H]3CCCC[C@H]3C2)no1`, the activation is 1.66% (inactive).

Take `C/C(=N\NC(=S)Nc1ccc(C)cc1)c1cc2ccccc2o1`: the activation was -0.69% (inactive).

Consider `CCc1ccc(NC(=O)N2CCc3ccccc3C2)cc1`, for which the activation was 10.8% (active).

For the molecule `CCc1ccc(-c2cc(C(=O)NN3CCN(C)CC3)c3ccccc3n2)cc1`, the activation was 6.67% (active).

Consider `O=C(NCc1ccco1)C1CCCN(S(=O)(=O)c2ccc(Cl)s2)C1` (stereo not drawn), for which the activation was -2.39% (inactive).

For the molecule `O=C(Nc1cccnc1Cl)c1cc(-c2ccccc2O)on1`, the activation is 6.07% (active).

Take `COC(=O)C[C@H]1CC[C@H]2[C@H](COc3ccc(NC(=O)C4CC4)cc3C(=O)N2C)O1`: the activation is 0.16% (inactive).

On to `CC(C)(C)NC(=O)C(c1ccncc1)N(C(=O)CNC(=O)c1ccco1)c1ccc2c(c1)OCO2` (stereo not drawn), for which the activation was 6.8% (active).

On to `COc1ccc(C(=O)Nc2sc(C)c(C)c2CN2CCOCC2)cc1`, for which the activation is 7.53% (active).

For `COCCNC(=S)N(C)[C@H]1C[C@H]2c3[nH]c4ccccc4c3CCN2C[C@H]1[C@H](C)O`, the activation was 1.74% (inactive).

Consider `COc1ccc(N2CCN(C(=O)CCc3nc(-c4ccc(C)cc4)no3)CC2)cc1`, for which the activation was -1.97% (inactive).

For `CSc1ccc(Oc2cccc3c2S(=O)(=O)N([C@H](C)c2ccccc2)C[C@@H](COCc2ccccc2)O3)cc1C`, the activation was 0.01% (inactive).

`COC(=O)C[C@@H]1CC[C@@H]2[C@H](COc3ccc(NC(=O)c4cccc(F)c4)cc3C(=O)N2C)O1`: the activation is -2.02% (inactive).

Take `O=C(CSc1nnc(-c2c[nH]c3ccccc23)o1)c1ccccc1`: the activation is -0.49% (inactive).

In the case of `CC(Oc1ccccc1)C(=O)NN1Cc2ccccc2C1=N` (stereo not drawn), the activation is -1.32% (inactive).

Consider `O=c1c2c(nc3cc(-c4cccc(Cl)c4)[nH]n13)CCCC2`, for which the activation is 8.74% (active).

As to `Cc1cc(NC(=O)COc2ccccc2C#N)no1`, the activation was 3.78% (inactive).

As to `COC(=O)C(NC(C)=O)(Nc1nc2c(s1)CCCC2)C(F)(F)F` (stereo not drawn), the activation was 1.23% (inactive).

For `Cc1ccc(CN2CCN(Cc3ccccc3-c3ccco3)CC2CCO)o1` (stereo not drawn), the activation is -0.79% (inactive).

Turning to `O=C(Cc1ccccc1)Nc1ccc(C(=O)Nc2ccccc2C(=O)O)cc1`, the activation was 0.4% (inactive).

Take `O=c1[nH]c(-c2ccccc2)cn1C1CCN(Cc2ccc(-c3nc4ccc(F)cc4nc3-c3ccccc3)cc2)CC1`: the activation was 0.07% (inactive).

`O=C(CN1CCCc2ccccc21)NCc1ccc(F)cc1`: the activation was -1.35% (inactive).

On to `CCC(CO)Nc1cccc2c1S(=O)(=O)N(Cc1cn(Cc3ccccc3C(F)(F)F)nn1)Cc1ccccc1O2` (stereo not drawn), for which the activation was -0.6% (inactive).

As to `Cc1ccnc(N2C(=O)c3ccc([N+](=O)[O-])cc3C2=O)c1`, the activation is -1.07% (inactive).

With `CC(=O)Oc1ccc2c(=O)oc(-c3ccc([N+](=O)[O-])cc3)nc2c1`, the activation was -2.73% (inactive).

With `COC(=O)c1cc2c(c3c4ccccc4n(S(=O)(=O)c4cccc(C)c4)c13)C(=O)N(Cc1ccccc1)C2`, the activation is 1.43% (inactive).

Take `CN1CCCCC(NC(=O)C(C)(C)C)C1=O` (stereo not drawn): the activation is -1.55% (inactive).

With `Cn1c(SCC(=O)c2ccccc2)ncc(C(=O)Nc2ccc(F)cc2)c1=O`, the activation was 0.15% (inactive).

Turning to `CC(C)C(=O)Nc1oc(-c2ccccc2)cc1C#N`, the activation was -1.35% (inactive).

Regarding `CCCCCCCCN1C(=O)[C@@H](CC(=O)NCc2ccccc2)C[C@@]2(C(=O)OC)C1=C[C@H](C(C)(C)C)O[C@@H]2C`, the activation is 1.65% (inactive).

Turning to `COc1ccc(N2CCN(CCNS(=O)(=O)c3ccc([N+](=O)[O-])cc3)CC2)cc1`, the activation was -2.96% (inactive).

These data come from PubChem BioAssay AID652067 (The Scripps Research Institute Molecular Screening Center, 2013).
